Measurements from article PMC5540273 (PLoS ONE, 2017).
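Note: kd values determined as follow-up on hits from a single-replicate KINOMEscan panel screen.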

Each compound was assayed on PDGFRB.
Work on `Cc1ccc(NC(=O)c2ccc(Cl)cc2)cc1-c1ccc(C(=O)Nc2ccncc2)cc1` [GSK1398467] yielded a Kd of 9.7 nM. With `Cc1ccc(NC(=O)Nc2ccc(Cl)c(C(F)(F)F)c2)cc1-c1ccc(C(=O)Nc2ccncc2)cc1` [GSK1398470] the Kd was 270 nM. `Cc1ccc(NC(=O)Nc2ccc(Cl)cc2)cc1-c1ccc(C(=O)Nc2ccncc2)cc1` [GSK1398472] was tested, and the Kd was 86 nM. `Cc1cnc(N)c(/C=C/c2cncc(C(=O)NCCc3ccc(Cl)cc3Cl)c2)c1.Cl` [GSK190937] gave a Kd of 140 nM. `O=C(Nc1n[nH]c2cc(-c3ccsc3)ccc12)C1CC1` [SB-732932] showed a Kd of 700 nM. Compound `COc1cccc(NC(=O)Nc2ccc(C)c(-c3ccc(C(=O)Nc4ccncc4)cc3)c2)c1` [GSK1398474] has a Kd of 40 nM. For `Cc1ccc(NC(=O)Nc2ccccc2)cc1-c1ccc(C(=O)Nc2ccncc2)cc1` [GSK1398471], the Kd was 28 nM. `Cc1ccc(NC(=O)Nc2ccccc2F)cc1-c1ccc(C(=O)Nc2ccncc2)cc1` [GSK1398477] showed a Kd of 47 nM. In the case of `CS(=O)(=O)Cc1ccc(Nc2nccc(-c3c(-c4cccc(NC(=O)C5CCCCC5)c4)nn4ncccc34)n2)cc1` [GSK350559], the Kd is reported as 74 nM.
